According to PubChem BioAssay (NCI):
This is part of a sample that, as a whole, favours compounds with a hit. Of some 79,000 tested, about 15% had one in any assay. The source made the active and inactive calls. Cut-off read from the data, not from the text of the source: active = growth inhibition above about 70%; inactive = the rest.

Assay: NCI Yeast Anticancer Drug Screen. Data for the mec2-1 strain (AID 157)
Conditions: S. cerevisiae mec2-1 strain, at 50.0 µM, hits give high values
Protocol: Growth inhibition of yeast strains with defined genetic alterations is measured as a screen for potential anti-cancer activity. Selected strains with alterations in DNA damage repair or cell cycle control were exposed to compounds and growth inhibition was measured relative to vehicle treated controls. The strain used in this assay is mec2-1

Compound	growth inhibition
CC1N2C3(c4ccccc4)OC(c4ccccc4)(c4ccccc43)C12c1ccccc1 (stereo not given)	13.2% (inactive)
N.N.N.N.O=C([O-])CCl.O=C([O-])CCl.[Co+3].[O-][Cl+3]([O-])([O-])[O-]	-0.45% (inactive)
Cc1ccccc1-n1c(C)nc2ccccc2c1=O	-30.7% (inactive)
OC(Cc1ccccn1)C(Cl)(Cl)Cl (stereo not given)	-13.5% (inactive)
CC(C)(C)NP(=O)(NC(C)(C)C)NC(C)(C)C	-9.6% (inactive)
O=C1NC(=O)C(CCO)(c2ccccc2)C(=O)N1	-13% (inactive)
Cc1ccc(S(=O)(=O)OC2CN3CCC2CC3)cc1 (stereo not given)	-2.95% (inactive)
O=NN(CCCl)C(=O)O	-9.05% (inactive)
CCOP(=O)(OCC)/C(C#N)=C/c1cccc(OC)c1	46.7% (inactive)
COc1ccc2c(c1O)C13C=C(OS(=O)(=O)c4ccc(C)cc4)C=CC1C(C2)N(C)CC3 (stereo not given)	-4.2% (inactive)
NC(=O)c1cc(N(CCCl)CCCl)c([N+](=O)[O-])cc1[N+](=O)[O-]	-11.1% (inactive)
O=C(Cc1ccc(N(CCCl)CCCl)cc1)NC1CCCC1	-16.6% (inactive)
O=Cc1ccccc1O.[Nd]	-33.6% (inactive)
CCN(CC)/C(=C\Cl)Nc1ccccn1	-4% (inactive)
Nc1nnc(N)n1N	-21.2% (inactive)
CC12CC/C(=N/NC(=O)Cc3c[nH]c4ccccc34)C=C1CCC1C2CCC2(C)C(OC(=O)c3ccccc3)CCC12 (stereo not given)	28.6% (inactive)
O=P1(Oc2ccccc2)N(CCCl)CCN1c1ccccc1 (stereo not given)	-44.8% (inactive)
O=C(Nc1ncn[nH]1)C(Cl)(Cl)Cl	-15.9% (inactive)
BrCC[N+]12CC[N+](CCBr)(CC1)C2 (tested in a mixture with another compound)	49.5% (inactive)
CSc1nc2cc(Cl)ccc2c2c1C=NCCN2	19.2% (inactive)

Compound	growth inhibition
CC(=O)Oc1cccc(C#N)c1	1.25% (inactive)
Nc1c([N+](=O)[O-])cncc1[N+](=O)[O-]	-4.15% (inactive)
CCCCCCCCCNP(=O)(OCc1ccccc1)N(CCCl)CCCl (stereo not given)	37.2% (inactive)
CCC(C)(Cl)c1ccccc1 (stereo not given)	-21.6% (inactive)
Cc1cc[n+](CCc2ccccc2)cc1	15.1% (inactive)
CCCCCCCC(=O)O.[Ni]	-0.6% (inactive)
CC(C)OP(=O)(NC(=S)c1ccccc1)OC(C)C	21% (inactive)
C(=C\c1cccs1)/CN1CCC2CCC(C2)C1 (stereo not given)	-4.15% (inactive)
CCOC(=O)CC(Br)C(=O)CBr (stereo not given)	11% (inactive)
CC(=O)OCC1OC(n2ncc3c(N4CC4)ncnc32)C(OC(C)=O)C1OC(C)=O (stereo not given)	-12.6% (inactive)
COC(=O)C1=CO[C@@H](C)[C@@H]2CN3CCc4c([nH]c5cc(OC)ccc45)[C@@H]3C[C@H]12	-28.9% (inactive)
Cc1ccccc1C(=O)[O][Pb]([CH3])([CH3])[CH3]	-48% (inactive)
O=[N+]([O-])c1cc2n[nH]nc2c2nonc12	11.3% (inactive)
CN=NNc1nc[nH]c1C(N)=O	32.2% (inactive)
C=CCN1CC2CN=NC2(C#N)C1 (stereo not given)	6.45% (inactive)
COc1cc2c(cc1O)-c1c(OC)c(O)cc3c1C(C2)N(C)CC3 (stereo not given)	-22.4% (inactive)
Oc1ccccc1C1NCCc2[nH]cnc21 (stereo not given)	11.3% (inactive)
CC(NC1=NCCO1)c1ccsc1 (stereo not given)	12.6% (inactive)
COc1cc2c(c3oc4cccc(O)c4c(=O)c13)[C@@H]1C=CO[C@@H]1O2	-15.2% (inactive)
CC1CN1P(=O)(N1CCCC1)N1CC1C (stereo not given)	15.1% (inactive)
